In PubChem BioAssay AID1035475 (Broad Institute, 2014):
Potency and affinity values are given separately. Records with an inconclusive call do not appear. Entries that show only a call come without a potency. Active and inactive are the calls of the source.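 How the source made its calls: active means fluorescent signal drops by 40% or more, counted as a hit; inconclusive means no clear call, values can overlap the other calls; inactive means the rest, including any activity in the opposite direction.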

experiment: inhibitors of fibronectin matrix deposition, dose response, AH1F cells, Alexa488-FN fluorescence, cherry-picks (AID 1035475); settings: AH1F fibroblasts, overnight; series mostly up to 35 µM;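 further: AH1F fibroblasts incorporating labeled fibronectin into their extracellular matrix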

Row | Compound | outcome
1 | C[C@H](CO)N1C[C@H](C)[C@H](CN(C)C(=O)c2cccc(F)c2)Oc2ncc(-c3ccccc3)cc2C1=O | inactive
2 | Cc1cc(C)n2ncc(C(=O)NCc3ccc(Cl)cc3)c2n1 | inactive
3 | CO[C@@H]1CN(C)C(=O)c2ccc(NC(=O)c3ccc(-c4ccccc4)cc3)cc2OC[C@@H](C)NC[C@@H]1C | inactive
4 | CO[C@H]1CN(C)C(=O)c2cc(NC(=O)Nc3cc(Cl)cc(Cl)c3)ccc2OC[C@H](C)NC[C@@H]1C | inactive
5 | C[C@@H]1CN([C@@H](C)CO)C(=O)c2cc(-c3ccccc3)cnc2O[C@@H]1CN(C)C(=O)c1cccc(F)c1 | inactive
6 | COCC(=O)Nc1ccc2c(c1)C(=O)N(C)[C@@H]1CC[C@H](CC(=O)NCc3ccccc3Cl)O[C@@H]1CO2 | inactive
7 | CC(C)NC(=O)N(C)C[C@H]1Oc2ccc(NC(=O)CCN3CCOCC3)cc2C(=O)N([C@H](C)CO)C[C@@H]1C | inactive
8 | O=C(Nc1ccccc1F)N1C[C@@H]2[C@H](c3ccccc31)[C@H](CO)N2C(=O)C1CC1 | inactive
9 | CCN1CCN(C(c2ccccc2)c2nnnn2Cc2ccccc2)CC1 (stereo not given) | inactive
10 | Cc1ccc(CS(=O)Cc2ccc(C(=O)NC3CCCC(C)C3C)o2)cc1 (stereo not given) | inactive
11 | COc1ccccc1N(CC(=O)N(CC(C)C)CC(C)C)S(=O)(=O)c1cccs1 | inactive
12 | CO[C@H]1CN(C)C(=O)c2ccc(NC(=O)c3ccc(-c4ccccc4)cc3)cc2OC[C@H](C)NC[C@@H]1C | inactive
13 | CC(NC(=O)CSc1ccc(S(=O)(=O)N2CCOCC2)cn1)c1ccc(Cl)cc1Cl (stereo not given) | inactive
14 | CN1c2ccc(-c3ccccc3)cc2[C@@H]2[C@@H](CCN2C(=O)CN2CCOCC2)[C@H]1CO | inactive
15 | CO[C@H]1CN(C)C(=O)c2cc(NC(=O)Nc3ccc(Cl)c(Cl)c3)ccc2OC[C@@H](C)NC[C@@H]1C | inactive
16 | COc1cccc(CNC(=O)CCc2nnc3ccc(NCCCN4CCCC4=O)nn23)c1 | inactive
17 | CO[C@@H]1CN(C)C(=O)c2ccc(NC(=O)c3ccc(-c4ccccc4)cc3)cc2OC[C@H](C)NC[C@H]1C | inactive
18 | COC(=O)C[C@@H]1CC[C@H]2[C@@H](COc3ccc(NC(=O)Cc4cccs4)cc3C(=O)N2C)O1 | inactive

Row | Compound | outcome
19 | C[C@H](O)C#Cc1ccc2c(c1)O[C@H](CN(C)C)[C@@H](C)CN([C@@H](C)CO)S2(=O)=O | inactive
20 | N#C[C@H]1[C@H](c2ccccc2C2=CCCCC2)[C@H](CO)N1S(=O)(=O)c1ccccc1 | inactive
21 | C[C@H](CO)N1C[C@H](C)[C@H](CN(C)Cc2ccc(-c3ccccc3)cc2)Oc2ccc(NC(=O)C3CCCCC3)cc2C1=O | inactive
22 | COc1ccc(-c2oc3ncnc(NCCCN4CCOCC4)c3c2-c2ccc(OC)cc2)cc1 | inactive
23 | CCN(Cc1ccncc1)C(=O)c1ccc2c(c1)S(=O)(=O)c1ccccc1C2=O | inactive
24 | CC(C)C(=O)Nc1ccc2c(c1)C(=O)N(C)[C@@H]1CC[C@H](CC(=O)O)O[C@@H]1CO2 | inactive
25 | CCCCOc1ccc(C(C)NC(=O)C2CCCN(S(=O)(=O)CCC)C2)cc1 (stereo not given) | inactive
26 | CO[C@@H]1CN(C)C(=O)c2cc(NC(=O)Nc3ccc(Cl)c(Cl)c3)ccc2OC[C@@H](C)NC[C@@H]1C | inactive
27 | C[C@@H]1CN([C@H](C)CO)C(=O)c2cc(-c3ccccc3)cnc2O[C@H]1CN(C)Cc1ccccc1 | inactive
28 | Cc1ccc(O)c(-c2cc(-c3cccc(Br)c3)n[nH]2)c1 | inactive
29 | O=C(NCCS(=O)(=O)N1CCN(c2ccc(F)cc2)CC1)c1ccc(Br)o1 | inactive
30 | Nc1nc(-c2cc3c(cc2Cl)OCCO3)cs1 | inactive
31 | COc1ccc([N+](=O)[O-])cc1NS(=O)(=O)c1ccc(C(=O)N2CCCC2)cc1 | inactive
32 | CN(C)C(=O)c1ccc(-c2ccc3c(c2)[C@@H]2[C@@H](CCN2C(=O)c2ccc(F)cc2)[C@H](CO)N3C)cc1 | inactive
33 | O=C(CSc1nc2ncc(Cl)cc2[nH]1)c1c[nH]c2ccccc12 | inactive
34 | COC(=O)C[C@H]1CC[C@@H]2[C@@H](COc3ccc(NC(=O)Cc4cccs4)cc3C(=O)N2C)O1 | inactive
35 | COc1ccc(CN(C2CCCC2)S(=O)(=O)c2ccc(-n3cnnn3)cc2)cc1OC | inactive
